Results taken from the supplement of paper PMC10412459.

Tested on: K562 SF3B1 K700E vs K562 SF3B1 WT
Assay: surviving fraction ratio K562 SF3B1 K700E / K562 SF3B1 WT (each relative to DMSO); higher = less selective killing of SF3B1 K700E cells
Conditions: 5 days
Method in brief: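 In 384-well plates holding 250 cells per well, isogenic K562 cells bearing an engineered mutant allele and matched wild-type cells received compounds from an in-house 80-compound library 24 h after seeding. Doses were 0.5, 1, 5, 10, 50, 100, 500 and 1,000 nM, with 5 d of continuous culture. Surviving fractions were taken from CellTiter-Glo readings and normalised to DMSO. The value reported is the mutant-over-wild-type ratio of these fractions.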

SMILES	surviving fraction ratio K562 SF3B1 K700E / K562 SF3B1 WT (0.5nM)	surviving fraction ratio K562 SF3B1 K700E / K562 SF3B1 WT (1nM)	surviving fraction ratio K562 SF3B1 K700E / K562 SF3B1 WT (5nM)	surviving fraction ratio K562 SF3B1 K700E / K562 SF3B1 WT (10nM)	surviving fraction ratio K562 SF3B1 K700E / K562 SF3B1 WT (50nM)	surviving fraction ratio K562 SF3B1 K700E / K562 SF3B1 WT (100nM)	surviving fraction ratio K562 SF3B1 K700E / K562 SF3B1 WT (500nM)	surviving fraction ratio K562 SF3B1 K700E / K562 SF3B1 WT (1000nM)
Cn1nnc2c(C(N)=O)ncn2c1=O [temozolomide]	0.816	0.823	0.844	0.765	0.88	0.843	0.714	0.794
CC1(C)CC(=O)c2c(C(F)(F)F)nn(-c3ccc(C(N)=O)c(N[C@H]4CC[C@H](OC(=O)CN)CC4)c3)c2C1	0.983	0.972	0.763	0.719	1.18	2.16	1.09	1.16
Nc1nc(=S)c2[nH]cnc2[nH]1 [6-thioguanine]	0.927	0.836	0.914	0.819	0.78	0.792	0.828	0.777
Nc1ncn([C@H]2C[C@H](O)[C@@H](CO)O2)c(=O)n1 [decitabine]	0.733	0.724	0.773	0.665	0.964	0.894	1.13	1.36
COc1cc2nccc(Oc3ccc(NC(=O)NC4CC4)c(Cl)c3)c2cc1C(N)=O [Lenvatinib]	0.728	0.787	0.763	0.755	0.815	0.834	0.71	0.674
CNC(=O)c1ccc(N2C(=S)N(c3ccc(C#N)c(C(F)(F)F)c3)C(=O)C2(C)C)cc1F	0.896	0.933	0.864	1.07	0.871	0.847	0.769	0.98
